Whole data set: some 59,000 sequences, median the read-out near -0.00055, cut for the lowest 2% near -2. Shown is part of a subset that was picked to be rich in the lowest values.
Test: Identification of proteins required for the processing of the EWS-FLI1 nascent transcript;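 also: robust z of luciferase light less the median z of siRNAs with the same seed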
Conditions: TC32 Ewing sarcoma NR0B1-luc vs CMV-luc (EWS-FLI1 target promoter against control promoter), 48 h; screened at 20 nM (by protocol)
In short: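 Three siRNAs per gene, each in a separate well at 20 nM, were transfected into TC32 cells bearing either reporter construct. Luminescence was measured two days on, and per-gene comparison relied on seed-corrected Z values.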

Sequence	seed-corrected z-score
UUAGCAGCUUGUUAAUUUC against ISY1	-0.616
ACAGGUGCAAACAAAGAGC against TMEM167B	-2.18
AACCGAAGGAGAUUCCUGG against C8orf49	0.161
ACACGGGCAAUGGAUUUCC against RPL35	-0.426
AUGUUUGACAUUGUCCACG against KPNA2	-2.38
UCUCUUUUAGGUGGUUUGG against RNPS1P1	-2.12
UUCUUUGCACGAAUGUCCG against PRPF6	-1.74
UAAGUGGAAAUCCUCGGGC against WBP2NL	1.46
AUUUGGACCAGUAUGCUUC against HNRNPH1	-2.98
AAUCUGAGAACAGACCGUG against MXD4	1.77
UACUUGUGAUCAUCUAGAC against PSMD1	-2.21
UUGGACAUGAUGAAAUUCC against EML3	0.0247
UUUGUCAUUACCCGAACUG against RNASE11	0.455
UUUGGGAUUUCCAUUGUCU against LRP2BP	0.259
UCCUGUUCCUUGAUAUUGU against GZMH	-0.564
UGAAGUUCAGCUACUAGCC against DIMT1	-0.104
UUCUGUUCAAAUCCAUUGG against BUD13	-0.753
UUCGAUAUUAGGGUAGCGG against SNRNP200	-1.21
UCACCGUUCCAUUCAAGUC against IKBKB	0.0239
AUAGAUGCGAUCUAUGAGC against TRE17	0.156
UCUUGUUCCACCACGUCUC against GRID2	0.102
AAAAUUUCAUCCAUCAAUC against NUS1	0.0341
GGAUUUGCAGCGCAAAGCC against LYPD1	-0.365
UUCCUUCCUCGUUCAUUGC against KGFLP1	-2.1

Sequence	seed-corrected z-score
UAUAGGCACGCUGCUAUUC against DIRC2	-2.73
UUAAUGAAUCUACAGUCCG against OTOR	0.51
UCAAUUUUGAGUCCAUUGG against ANKRD46	0.911
UGAAGUACACCUUAAAGCC against SCN4A	0.557
ACCUUUUUCACUUCUACAC against 2-Mar	-0.43
UCGAUCUUCAGGUCGUUGC against ATXN1	-0.921
UCGUGGUCUUCUAUUGUUC against GRB14	-0.556
UAUCUUCAGAUCGCUGUAC against ANKFY1	0.715
AAUGUAAGGCCUUAAAUCG against MRPS27	0.696
AACACGUUGCCUGUCUUUC against NUTM2A-AS1	0.413
ACAGGGACUUGAACUGGGC against IFNL3	-2.31
UCACAAAACACUUUGCCGU against LIMD1	0.194
UAUUUAUUGCGAGAAUCAG against CLCN4	-3.96
UCCUUUACCGAUUUCAGUU against XRCC3	-0.609
UUGUGGUCAAUGCCCUUGG against UBIAD1	-0.444
UACACUUGAGUUGACGACC against LOC642335	0.105
UUGGGUCCGACAGUGAAGA against FAAP20	0.502
UACAGCAUAAUCUCAUUUG against BPY2	0.91
UGUUCUCCUGCAGUUAUCC against WFDC3	-0.0122
UAUGAUCGAACUUUUUGAG against RSG1	-2.03
UGUUGUCAAAGAGUGAUUC against SLC2A13	-2.46
UGUGGGUUAAAAGUCAGCA against CDK4	-1.59
UUAAUUCUCGGAUGUGCUC against ANXA11	0.143
UAGGUGAACAUCAUGACGC against ITGB5	-0.131

Reference: PubChem BioAssay AID1159506 (National Center for Advancing Translational Sciences (NCATS), 2015)
